# Measurements taken from PubChem BioAssay (NCI).
# The panel holds about 83,000 compounds, 20% with a hit somewhere; the sample as a whole holds those more often.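 Step 1: grow cells in 96-well plates. Step 2: add test compound at a single concentration. Step 3: incubate 48 h. Step 4: record percent growth.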 Active and inactive are the calls of the source.
# Test system: HT29 colon
# Experiment: NCI-60 one-dose screen, 48 h (100 = growth as untreated, 0 = no growth, -100 = all killed)
# Details: 10 µM unless noted
# Method: Growth inhibition of the HT29 human tumor cell line is measured as a screen for anti-cancer activity. Cells are grown in 96 well plates and exposed to the test compound for 48 hours. Compounds are tested at a single concentration, which is 10^-5 M for most compounds. The reported endpoint is percent growth (GI% or GIPRCNT), where numbers from 0 - 100% represent growth inhibition, and numbers from -100% - 0 represent cell death. For example, a value of 40 represents 60% growth inhibition. A value of 0 means no net growth occurred over the course of the experiment. A value of -40 indicates 40% of cells at the beginning of the experiment died by the end of the experiment. A value of -100 means all cells are dead at the end of the experiment.
# NCI-60 Human Tumor Cell Lines Screen was performed using the standard one-dose NCI protocol, which is described in more detail at https://dtp.cancer.gov/discovery_development/nci-60/default.htm.
# Compounds with GIPRCNT values below 10 were considered active. Activity score was based on GIPRCNT using the following formula: […]
# Score is 0 for GIPRCNT values of 100 or above, 50 for GIPRCNT values of 0, and 100 for GIPRCNT values of -100.
row,SMILES,growth
1,Cc1cc(NS(=O)(=O)c2ccc(NC(=O)COc3ccc(-c4cc5ccccc5[nH]4)cc3)cc2)no1,12.3% (inactive)
2,CCCN(CCC)c1ccc(/C=C/c2ccc3cc(OCC)ccc3n2)cc1,66.7% (inactive)
3,Cc1ccc(NS(=O)(=O)c2ccc(-c3cnc(C4CC4)o3)cc2)cc1,12% (inactive)
4,COC(=O)[C@@H]1CCCN1C(=O)[C@@H]1CCCN1C(=O)[C@@H](Cc1c[nH]c2ccccc12)NC(=S)Nc1cc(C(F)(F)F)cc(C(F)(F)F)c1,51.1% (inactive)
5,O=C(Nc1ccc(Cl)c(Cl)c1)NC(CO)(CO)CO,100% (inactive)
6,c1ccc2cc(-c3n(Cc4ccc5ccccc5n4)c4ccccc4[n+]3Cc3ccc4ccccc4n3)ccc2c1,-31.7% (active)
7,O=C1c2cc(S(=O)(=O)O)ccc2C(=O)c2c1cccc2[N+](=O)[O-],104% (inactive)
8,COc1ccc(Nc2nc(NCCNc3ccnc4cc(Cl)ccc34)nc(N3CCOCC3)n2)cc1,4.28% (active)
9,ONc1nc(NO)c2[nH]cnc2n1,109% (inactive)
10,Brc1ccccc1Nc1ccc2nnc(-c3ccncc3)n2n1,109% (inactive)
11,COc1ccc(NC(=O)c2ccc3c(c2)nc(-c2ccc(Cl)cc2)n3-c2cc(C(C)(C)C)[nH]n2)cc1,116% (inactive)
12,Cc1cc(Cl)c2c(Cl)ccc(Cl)c2n1,102% (inactive)
13,O=C1/C(=C/c2ccc(Cl)cc2)N=C(c2ccccc2)N1CCc1cccs1,0.797% (active)
14,O=C(NCc1cccnc1)c1ccc([N+](=O)[O-])o1,-68.5% (active)
15,O=C1c2[nH]cc(CN[C@@H]3CCCN3)c2C(=O)c2c1c(O)c1ccccc1c2O,-98.4% (active)
16,C=C1CC[C@@H]2[C@@](C)(CCC[C@]2(C)C(=O)O)[C@@H]1CC[C@H](CO)CCO,104% (inactive)
17,Oc1ccc2ccccc2c1C1NN=C(c2ccccc2)S1 (stereo not given),37.8% (inactive)
18,COc1ncnc2c1ncn2C/C(Br)=C(\Br)CCl,-56.8% (active)
19,CN1CCN(C)c2cncc(Br)c2C1=O,107% (inactive)
20,COc1ccc(CSc2nc3cc(OC)c(OC)cc3c(=O)n2-c2ccc(Cl)cc2)cc1,112% (inactive)

row,SMILES,growth
1,COc1c(O)c2c3c(c1OC)-c1ccccc1CC3N(S(=O)(=O)c1ccc(C)cc1)CC2 (stereo not given),121% (inactive)
2,O=c1[nH]c(=S)c2c(n1CCCO)CCC2,104% (inactive)
3,O=C(N/N=C(\CS(=O)(=O)c1ccccc1)c1cc2cc(Br)ccc2oc1=O)c1ccccc1,103% (inactive)
4,Cc1nc2cc(Nc3nc(N4CCCCC4)nc(N4CCOCC4)n3)ccc2n1Cc1ccccc1,-8.67% (active)
5,CCCCCCCC/C=C\CCCCCCCCOc1cccc(CC(=O)NCC[N+](C)(C)C)c1,48.3% (inactive)
6,O=C1c2ccccc2C(=O)c2c(Nc3ccc(CCO)cc3)ccc(O)c21,57.4% (inactive)
7,O=C(Nc1ccc(F)cc1)c1ccc(C(=O)Nc2ccc(F)cc2)cc1,97.7% (inactive)
8,CCCN1CCN(c2ccc3nc(-c4ccc5nc(-c6ccc(C(F)(F)F)cc6)[nH]c5c4)[nH]c3c2)CC1,-44% (active)
9,CCOC(=O)c1c(Cl)c2c(n1Cc1ccc(OC)cc1)-c1oncc1CCC2,78.8% (inactive)
10,FC(F)(F)c1cc(CNc2ncc(Br)c(Cl)n2)cc(C(F)(F)F)c1,106% (inactive)
11,FC(F)(F)c1ccc2c(c1)n1cnnc1c1nncn21,107% (inactive)
12,COc1ccc2c(c1)c(=O)oc1c(C)c(OCC(C)=O)ccc12,103% (inactive)
13,N#CCCN1CCN(CCC#N)C1=S,98.6% (inactive)
14,CN1CCN(c2nc(-c3ccncc3)nc3sc4c(c23)CCCCCC4)CC1,24.3% (inactive)
15,CC(C)(C)[Si](C)(C)OC1[C@@H](COC(N)=O)O[C@@H](n2cnc3c(N)ncnc32)[C@H]1O[Si](C)(C)C(C)(C)C (stereo not given in full),93.6% (inactive)
16,Cc1nc2cc(Nc3nc(Cl)nc(Nc4ccc(F)cc4)n3)ccc2n1Cc1ccccc1,94.5% (inactive)
17,Clc1cccc(Cl)c1Nc1ccc2nnc(-c3ccncc3)n2n1,106% (inactive)
18,Cc1nc(NC(=O)COc2cccc(/C=C3\COc4ccccc4C3=O)c2)sc1C,-100% (active)
19,C[C@H]1C(=O)C23CCC1C[C@@]21O[C@@H]2C(C)(C)C=CC(=O)C23COC1=O,110% (inactive)
20,COc1cc(-c2nc(Nc3nc4ccccc4[nH]3)nc(N)c2C#N)cc(OC)c1OC,32% (inactive)
